CYP2C19 activ = human CYP2C19 activators, primary screen, biochemical, luminescence | recombinant CYP2C19, luciferin-H EGE luminescence; stronger effect = higher value; 0 = fully inhibited enzyme, 1 = untreated enzyme | activation factor at 5 µM | 96,000 tested, under 10 active;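 active = activation factor of at least 2 at 5 µM in the primary screen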;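 note: 0 = wells with 2.5 mM tranylcypromine and 1 = vehicle-only wells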
CD11b adhes inh = inhibitors of CD11b/CD18 adhesion to fibrinogen, primary screen, K562 cells, luminescence; Integrin beta-2 (Homo sapiens) + Integrin alpha-M (Homo sapiens), P05107+P11215; ATPlite luminescence; Mn2+ added to activate the integrin; inhibition, % at 10 µM; actives 0.54% (n = 93,000); AID 1497, 2009;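 active = primary inhibition of 50% or more at 10 µM, then 40% or more on retest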
Target sequence (P05107 whole entry, looked up, other chains not shown): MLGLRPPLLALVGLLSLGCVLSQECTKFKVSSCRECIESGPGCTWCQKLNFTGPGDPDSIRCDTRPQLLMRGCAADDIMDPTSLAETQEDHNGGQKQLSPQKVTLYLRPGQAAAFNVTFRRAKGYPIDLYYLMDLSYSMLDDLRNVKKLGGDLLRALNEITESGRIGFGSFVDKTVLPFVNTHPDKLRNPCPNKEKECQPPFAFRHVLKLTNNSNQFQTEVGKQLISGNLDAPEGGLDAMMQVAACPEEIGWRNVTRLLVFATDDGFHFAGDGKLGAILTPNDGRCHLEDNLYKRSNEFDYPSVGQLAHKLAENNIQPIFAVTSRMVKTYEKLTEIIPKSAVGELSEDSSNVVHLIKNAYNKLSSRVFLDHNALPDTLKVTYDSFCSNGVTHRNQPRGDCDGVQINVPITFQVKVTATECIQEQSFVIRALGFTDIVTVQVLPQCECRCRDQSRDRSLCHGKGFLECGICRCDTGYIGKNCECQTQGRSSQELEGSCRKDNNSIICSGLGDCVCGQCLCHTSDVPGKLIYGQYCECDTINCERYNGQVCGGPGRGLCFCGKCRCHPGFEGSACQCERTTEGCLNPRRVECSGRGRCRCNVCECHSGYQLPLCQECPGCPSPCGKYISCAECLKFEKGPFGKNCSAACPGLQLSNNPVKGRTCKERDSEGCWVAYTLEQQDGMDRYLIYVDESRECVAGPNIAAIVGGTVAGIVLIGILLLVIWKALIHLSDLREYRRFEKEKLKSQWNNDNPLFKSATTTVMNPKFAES
CYP2C19 inhib = blockers of cytochrome P450 2C19 activity – biochemical, luminescence, ADME assay, primary screen. P33261. CYP2C19 Supersomes, luciferin-H EGE luminescence, 30 min. actives 21% (n = 96,000). inhibition, % at 5 µM;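 active = CYP2C19 inhibition above a set limit at 5 µM in the primary screen, cut at about 50% in these data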;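 note: plate controls were negative control wells for no effect and 2.5 mM tranylcypromine positive control for full effect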
CYP2C9 act = human CYP2C9 activators, primary screen, biochemical, luminescence; recombinant CYP2C9, luciferin-H conversion; stronger effect = higher value; factor 1 = untreated enzyme, 0 = blocked; actives 1.4% (n = 96,000); activation factor at 5 µM;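 active = activation factor of 2 or more for CYP2C9 at a 5 µM dose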;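 note: 0 = sulfaphenazole-blocked wells and 1 = vehicle-only wells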
CYP2C9 inh = blockers of cytochrome P450 2C9 activity – biochemical, luminescence, ADME assay, primary screen | P11712 | CYP2C9 Supersomes, luciferin-H conversion | inhibition, % at 5 µM | actives 20% (n = 96,000) | AID 777, 2007;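 active = blocking of liver enzyme CYP2C9 beyond about 50% at 5 µM, limit read from the data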
CD11b adhes enh = enhancers of CD11b/CD18 adhesion to fibrinogen, primary screen, K562 cells, luminescence. activation, % at 10 µM. ATPlite luminescence. actives 0.07% (n = 93,000). Integrin beta-2 (Homo sapiens) + Integrin alpha-M (Homo sapiens), P05107+P11215;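 active = 10 µM primary screen giving 50% or more activity, confirmed by 40% or more on retest at that dose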
* marks the source's active call; other numbers are inactive results; . = no result shown. An excerpt weighted towards active compounds, which were near 28% of everything screened.

SMILES	CYP2C19 activ	CD11b adhes inh	CYP2C19 inhib	CYP2C9 act	CYP2C9 inh	CD11b adhes enh
CC(C)Oc1ccc(C(CC(=O)NCc2ccco2)c2ccccc2)cc1 (centres undefined)	0.4	9	61*	0.3	68*	-4
Cc1ccc([C@@H]2C3COCC=C3C(C#N)=C(N)C2(C#N)C#N)o1 (some centres undefined)	0.3	-3	69*	0.5	49	-2
Cc1cccc(N2CCN(C(=O)COc3cc(=O)n(C)c4ccccc34)CC2)c1C	0.5	.	51*	1.1	-6	.
COc1ccccc1-c1noc(-c2ccccc2C(=O)N2CCOCC2)n1	0.8	14	21	0.6	42	-5
O=C(CCNc1ccccc1)c1cccc([N+](=O)[O-])c1	0.3	-7	67*	0.7	29	-1
COc1ccc(C2SCC(=O)N2c2c(C)n(C)n(-c3ccccc3)c2=O)c(OC)c1 (centres undefined)	0.4	.	55*	0.9	14	.
CC(C)Cn1c(N)c(S(=O)(=O)c2cccs2)c2nc3ccccc3nc21	0.8	-5	20	0.3	65*	4
CCC(C(=O)c1ccc(O)cc1)c1ccccc1 (centres undefined)	0.5	17	52*	1.3	-29	-8
CS(=O)(=O)N1CCCC(C(=O)NCCCN2CCOCC2)C1 (centres undefined)	1	-17	-2	1	-1	-3
O=C(C/C=N/OCc1c(Cl)cccc1Cl)c1ccc(Cl)cc1	0.8	22	17	0.9	10	-4
CC(C)OC(=O)/C(=C\c1ccc2c(c1)c1ccccc1n2C)NC(=O)c1ccccc1	0.6	.	37	0.2	76*	.
Cc1ccc(CNC(=O)c2ccc(Cl)cc2[N+](=O)[O-])cc1	0.8	.	18	1.4	-44	.
COc1cc(-c2nc3ccccn3c2NCC2CCCO2)ccc1O (centres undefined)	1	-5	0	1	0	-2
COc1cccc(NC(=O)CSc2nnc(-c3ccoc3C)n2CC2CCCO2)c1 (centres undefined)	0.9	.	10	0.8	18	.
COc1ccc(C2=CC(c3c(C)nn(-c4ccccc4)c3Cl)n3nnnc3N2)cc1OC (centres undefined)	0.1	28	91*	0.1	93*	0
COC(=O)C1=C(C)N(C2CCCCC2)C(=O)C1	0.4	.	55*	1	1	.
CCOC(=O)c1ccc2c(c1)nc(SC/C(O)=C(\C#N)c1nc3ccccc3[nH]1)n2CC	0.8	-6	17	0.9	14	-4
CCOc1ccc(N(CC(=O)NCC2CCCO2)S(=O)(=O)c2ccc(Cl)cc2)cc1 (centres undefined)	0.1	-47	88*	0.6	45	-2
COc1ccc(C(CC(=O)O)NC(=O)c2cccs2)cc1 (centres undefined)	1	26	4	1	0	2
CC(C)OC(=O)CN1C(=O)C(C)(C)Oc2ccc(C(=O)NC3CC3)cc21	0.9	-30	12	0.7	34	2
CCn1c(Cc2ccccc2)nnc1SCC(=O)Nc1ccc(N)cc1	0.8	11	20	0.9	6	-1
COc1ccccc1CNC(=O)CCCN1C(=O)COc2ccc(C)cc21	0.4	-3	62*	1.4	-39	-2
COc1ccc(C2=Nn3c(nnc3-c3ccc(OC)cc3)SC2)cc1	0.8	19	22	0.5	52*	-2
COc1cccc(CSc2nnc(C(F)(F)F)n2Cc2ccc(F)cc2)c1	0.6	.	39	0.4	61*	.
O=C(c1cccc(F)c1)N1CCN(c2cccc(Cl)c2)CC1	0.1	-12	94*	0.1	86*	-1
SMILES	CYP2C19 activ	CD11b adhes inh	CYP2C19 inhib	CYP2C9 act	CYP2C9 inh	CD11b adhes enh
Nc1nonc1-c1nc2ccccc2n1CC(=O)N1CCN(c2ccc(F)cc2)CC1	0.8	8	21	0.9	12	5
COc1cc(OC)cc(C(=O)NC(=S)NCc2ccco2)c1	1.1	-17	-5	0.7	33	1
O=C1CC(C(F)(F)C(F)(F)C(F)(F)C(F)F)=Nc2ccccc2N1	0.4	5	60*	0.8	20	-5
C/C(CC(=O)Nc1ccc(OCc2ccccc2)cc1)=N\NC(=O)C(=O)Nc1ccc(C)c(Cl)c1	1	-7	2	0.9	15	8
COC(=O)CN1C(=O)C(O)(CC(=O)c2ccc(Cl)cc2)c2ccccc21 (centres undefined)	0.7	-3	25	0.9	8	-5
CC(C)C(O)(C#CCN1CCCCC1)C(C)C	.	10	.	.	.	-2
CSc1ccccc1NC(=O)c1ccco1	1	-3	-4	1	2	2
O=C(CCc1ccccc1)Nc1c(F)c(F)c(F)c(F)c1F	0.7	-2	26	0.8	18	-1
Cc1cc(Br)ccc1NC(=O)CNC(=O)CN(C)Cc1nc2ccccc2c(=O)[nH]1	0.3	4	68*	0.4	63*	0
O=C(Nc1nc2c(cc3c4c(cccc42)CC3)s1)c1ccccc1Cl	.	-5	.	.	.	2
Oc1ccccc1-c1nc2cnccn2c1Nc1ccc2c(c1)OCCO2	0.1	7	92*	0.1	94*	-4
CC1(C)CC(=O)C2=C(C1)N(Cc1ccco1)C(=O)C2(NC(=O)c1ccc(Cl)cc1Cl)C(F)(F)F (centres undefined)	0.2	.	83*	0.9	7	.
O=C(O)c1cccc(S(=O)(=O)N2CCSCC2)c1	1.2	12	-18	1.2	-21	-3
Cc1ccc(OCCSc2ncnc3sc(C)c(C)c23)cc1C	0.9	-22	11	1	4	-1
CC1=C(C(=O)OC(C)C)C(c2cccc(F)c2)N2C(=O)C(C)SC2=N1 (centres undefined)	0.2	-15	81*	0.3	70*	-3
Cc1ccc(NC(=O)CC2CS(=O)(=O)CC2CC(=O)Nc2ccc(C)c(C)c2)cc1C (centres undefined)	0.6	.	37	0.9	6	.
C/C(=C\C(=O)c1ccc(C)cc1)Nc1cccc(O)c1	0.8	-13	21	1.4	-44	1
CCOc1cc(C2NC(=O)NC(C)=C2C(C)=O)cc(Cl)c1OCC(=O)O (centres undefined)	1	-22	-1	0.9	13	-2
COCCN(CC(=O)NCc1ccccc1)C(=O)CCC(=O)Nc1ccccn1	1	-12	0	1	-5	1
Cc1cc(-c2ccccc2)nc2[n+]1CCN2C	1	-18	-3	0.9	10	-1
